Results: PubChem BioAssay
The source made the active and inactive calls.

Tests used:
[1] = adipocyte viability effects, profiling panel, cell-based, 3T3-L1 adipocytes, calcein-AM fluorescence, 48 h, basal (AID 1163); settings: 3T3-L1 adipocytes viability, higher = more signal
[2] = HepG2 cell viability effects, profiling panel, calcein-AM fluorescence, 48 h, basal (AID 1164); settings: higher = more signal
[3] = MM1S cell viability effects, profiling panel, calcein-AM fluorescence, 48 h, basal (AID 1165); settings: higher = more signal;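 note: viability of MM1S multiple myeloma cells under basal unstimulated conditions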
[4] = basal RPMI8226 viability, no added stimulus, profiling panel, cell-based, calcein-AM fluorescence, 48 h, PK04 Diversity Set (AID 1166); settings: RPMI8226 myeloma viability, higher = more signal;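 note: cells grown under basal conditions without added stimulus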
[5] = basal HepG2 mitochondrial membrane potential changes, profiling panel, cell-based, JC-1 fluorescence, 24 h, 100 nL compound (AID 1167); settings: higher = more signal
[6] = basal 3T3-L1 adipocyte mitochondrial potential changes, profiling panel, cell-based, JC-1 fluorescence, 3T3-L1 adipocytes, 24 h, 100 nL compound (AID 1168); settings: JC-1 mitochondrial fluorescence, higher = more signal, called active from +8 up or from −8 down
[7] = basal RPMI8226 mitochondrial membrane potential changes, profiling panel, cell-based, JC-1 fluorescence, 24 h, 100 nL compound (AID 1169); settings: RPMI8226 myeloma, JC-1 mitochondrial potential fluorescence, higher = more signal
[8] = basal MM1S mitochondrial membrane potential changes, profiling panel, cell-based, JC-1 fluorescence, 24 h, 100 nL compound (AID 1170); settings: higher = more signal
[9] = A549 lung cancer cell viability effects, profiling panel, resazurin fluorescence, 24 h, PK04 Diversity Set (AID 1171); settings: higher = more signal, called active from +8 up or from −8 down
[10] = HepG2 liver cancer cell viability effects, profiling panel, resazurin fluorescence, 24 h, PK04 Diversity Set (AID 1172); settings: higher = more signal
[11] = basal S. cerevisiae growth modulation, no modifier, primary screen, OD600, strain BY4716, 24 h, basal condition (AID 1173); settings: OD600, 24 h, higher = more signal, called active from +8 up or from −8 down
[12] = MM1S myeloma cell viability, profiling panel, resazurin fluorescence, basal, 24 h, PK04 Diversity Set (AID 1174); settings: higher = more signal, called active from +8 up or from −8 down;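 note: MM1S multiple myeloma cell line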
[13] = target: Dihydroorotate dehydrogenase (quinone), mitochondrial (Plasmodium falciparum (isolate 3D7)) (UniProt Q08210); assay: PfDHODH enzyme inhibitors, primary screen, biochemical, C-terminal His tag, absorbance 600 nm (AID 1175); settings: DCIP absorbance 600 nm, higher = more signal, called active from +8 up or from −8 down;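 note: recombinant parasite enzyme with a five histidine tag at its C terminus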
[14] = S. cerevisiae RM11-1a growth modifiers, primary screen, strain RM11-1a, OD600, basal, 24 h (AID 1177); settings: OD600, 24 h, higher = more signal, called active from +8 up or from −8 down;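 note: cultures grown under basal conditions with no added stressor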
[15] = E. coli acrAB mutant growth effects, primary screen, E. coli filamentation inducers, strain DRC39, OD650, 24 h (AID 1178); settings: higher = more signal, called active from +8 up or from −8 down;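 note: growth measured as culture turbidity by optical density at 650 nm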
[16] = E. coli acrAB mutant growth effects, primary screen, E. coli filamentation inducers, strain DRC39, OD650, 48 h (AID 1179);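 note: screen aims at cell division blockers that make cells filament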; settings: E. coli DRC39 delta-acrAB growth, higher = more signal, called active from +8 up or from −8 down
[17] = RPMI8226 myeloma cell viability, profiling panel, resazurin fluorescence, basal, 24 h, PK04 Diversity Set (AID 1180); settings: higher = more signal;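 note: RPMI8826 multiple myeloma cell line at 5000 cells per well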
[18] = target: E3 ubiquitin-protein ligase XIAP (Homo sapiens) (UniProt P98170); assay: XIAP binders, primary screen, biophysical, small-molecule microarray, fluorescence 635 nm (AID 1181); settings: small-molecule microarray binding, higher = more signal;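 note: score merges 667 nm emission and signal to noise over triplicate slides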
[19] = system: XIP peptide (Xip251-270) binding; assay: small-molecule binders of XIP peptide, primary screen, biochemical, small-molecule microarray, fluorescence 635/667 nm, 0.1 µg/mL protein (AID 1182); settings: fluorescent protein binding, 635 nm, higher = more signal, called active from +8 up or from −8 down
XIP peptide (Xip251-270) = assay: small-molecule binders of XIP peptide, primary screen, biochemical, small-molecule microarray, fluorescence 635/667 nm, 0.5 µg/mL protein (AID 1183); settings: small-molecule microarray binding, fluorescence 635 nm; higher = more signal

Dihydroorotate dehydrogenase (quinone), mitochondrial (Plasmodium falciparum (isolate 3D7)), sequence (Q08210 whole entry, looked up): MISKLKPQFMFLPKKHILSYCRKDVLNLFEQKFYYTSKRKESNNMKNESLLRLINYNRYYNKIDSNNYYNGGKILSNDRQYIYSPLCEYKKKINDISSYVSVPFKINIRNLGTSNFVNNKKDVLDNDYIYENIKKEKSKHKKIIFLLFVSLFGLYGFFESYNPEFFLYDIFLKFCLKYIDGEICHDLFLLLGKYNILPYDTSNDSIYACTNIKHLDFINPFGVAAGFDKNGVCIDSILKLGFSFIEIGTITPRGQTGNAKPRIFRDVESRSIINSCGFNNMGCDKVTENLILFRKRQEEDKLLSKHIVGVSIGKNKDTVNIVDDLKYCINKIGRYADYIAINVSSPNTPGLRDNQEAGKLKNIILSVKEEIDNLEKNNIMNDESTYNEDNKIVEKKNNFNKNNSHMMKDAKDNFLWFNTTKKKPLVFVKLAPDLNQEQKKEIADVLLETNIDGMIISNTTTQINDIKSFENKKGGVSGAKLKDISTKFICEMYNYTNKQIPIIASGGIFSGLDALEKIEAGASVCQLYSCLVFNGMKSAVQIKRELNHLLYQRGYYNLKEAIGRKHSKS
E3 ubiquitin-protein ligase XIAP (Homo sapiens), sequence (P98170 whole entry, looked up): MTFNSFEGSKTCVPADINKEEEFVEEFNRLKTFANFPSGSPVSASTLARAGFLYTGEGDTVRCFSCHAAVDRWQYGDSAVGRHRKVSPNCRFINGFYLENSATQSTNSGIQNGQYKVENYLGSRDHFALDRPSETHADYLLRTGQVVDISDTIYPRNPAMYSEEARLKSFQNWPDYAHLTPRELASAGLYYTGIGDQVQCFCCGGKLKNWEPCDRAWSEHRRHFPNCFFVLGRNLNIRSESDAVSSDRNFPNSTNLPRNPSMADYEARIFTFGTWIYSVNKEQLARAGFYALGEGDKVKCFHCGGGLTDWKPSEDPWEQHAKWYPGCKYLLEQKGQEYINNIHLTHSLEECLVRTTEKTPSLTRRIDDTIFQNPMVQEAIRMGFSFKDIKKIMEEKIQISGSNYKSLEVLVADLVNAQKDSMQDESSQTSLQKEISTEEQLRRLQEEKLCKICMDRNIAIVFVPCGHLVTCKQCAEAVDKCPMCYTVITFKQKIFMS

| Compound | z-score [1] | z-score [2] | z-score [3] | z-score [4] | z-score [5] | z-score [6] | z-score [7] | z-score [8] | z-score [9] | z-score [10] | z-score [11] | z-score [12] | composite z-score [13] | z-score [14] | z-score [15] | z-score [16] | z-score [17] | composite z-score [18] | composite z-score [19] | composite z-score (XIP peptide (Xip251-270)) |
| --- | --- | --- | --- | --- | --- | --- | --- | --- | --- | --- | --- | --- | --- | --- | --- | --- | --- | --- | --- | --- |
| COC(=O)C1=CC(CCCO)=CC(C2CC2)N(Cc2cc3c(cc2Br)OCO3)C=C1C(=O)OC (stereo not given) | 1.19 | 0.489 | 0.0635 | 0.627 | 1.1 | 0.857 (inactive) | -0.147 | 1.28 | 0.565 (inactive) | 0.365 | -1.81 (inactive) | 1.06 (inactive) | -0.509 (inactive) | -0.847 (inactive) | 0.489 (inactive) | -0.0093 (inactive) | 1.45 | 0.295 | 1.68 (inactive) | 0.0315 |
| CCOC(=O)C[C@H]1[C@H](OC(=O)c2ccc(-c3ccccc3)cc2)[C@@H](NC(=O)c2ccccc2)c2cc(OCCCO)ccc2N1C(=O)c1ccccc1 | 1.54 | -0.159 | 1.11 | -0.132 | 3.28 | 0.318 (inactive) | 0.709 | 1.38 | -0.325 (inactive) | 0.643 | -1.34 (inactive) | 1.83 (inactive) | 0.594 (inactive) | -1.37 (inactive) | 1.76 (inactive) | 1 (inactive) | 0.815 | -0.0351 | 0.358 (inactive) | -0.206 |
| COc1ccc([Si](C)(C)[C@@H]2[C@@H](CC(=O)N3CCC[C@H]3CO)O[C@]3(C(=O)N(Cc4ccc(N5CCC5=O)cc4)c4ccccc43)[C@H]2C)cc1 | 0.592 | -3.27 | -2.7 | -4.39 | -1.56 | 1.28 (inactive) | -1.18 | -1.66 | -1.99 (inactive) | -1.43 | -1.17 (inactive) | -2.01 (inactive) | -2.42 (inactive) | 0.613 (inactive) | 1.34 (inactive) | 1.2 (inactive) | -5.16 | -0.117 | 1.15 (inactive) | 0.713 |
| C[C@@H](OCc1ccccc1)C1NC(=O)[C@@]23C(=O)N[C@@H](Cc4ccccc4)C2[C@H](C)[C@@]2(C)O[C@H]2C3/C=C/C/C=C\CNC(=O)[C@@H]2CCCN2C1=O (stereo not given in full) | 0.812 | 0.11 | -1.11 | -0.722 | 2.87 | 0.566 (inactive) | 0.0782 | 1.19 | 1.46 (inactive) | 0.432 | -1.9 (inactive) | 0.556 (inactive) | -0.0867 (inactive) | -0.421 (inactive) | 2.53 (inactive) | 1.66 (inactive) | 0.685 | 0.176 | 0.187 (inactive) | -1.05 |
| CCOC(=O)C[C@H]1[C@H](OC(=O)c2ccc(C(=O)c3ccccc3)cc2)[C@@H](NC(=O)Cc2ccc(OC)cc2)c2cc(OCCCO)ccc2N1C(=O)Cc1ccc(OC)cc1 | 0.234 | 0.398 | 0.856 | -0.481 | 2.05 | 0.755 (inactive) | -0.131 | 0.356 | 1.54 (inactive) | 0.964 | -1.99 (inactive) | 0.0905 (inactive) | 0.735 (inactive) | -1.05 (inactive) | 1.74 (inactive) | 1.06 (inactive) | 0.678 | 0.0871 | 0.608 (inactive) | 0.0768 |
| CO[C@H]1O[C@H](CO)[C@@H](OC(=O)Nc2ccccc2)[C@H](OC(=O)Nc2ccc3c(c2)OCO3)[C@H]1OC(=O)Nc1ccc2c(c1)OCO2 | 1.27 | -1.27 | -1.03 | -1.98 | -0.136 | 3.03 (inactive) | -0.629 | 0.398 | -1.33 (inactive) | -0.697 | -0.613 (inactive) | -0.652 (inactive) | -0.48 (inactive) | 1.69 (inactive) | 2.13 (inactive) | 0.828 (inactive) | -0.638 | 0.137 | 1.04 (inactive) | 0.846 |
| COc1ccc([Si](C)(C)[C@H]2[C@H](CC(=O)N3Cc4ccccc4C[C@H]3CO)O[C@@]3(C(=O)N(Cc4cccc(N5C(=O)COc6ccccc65)c4)c4ccccc43)[C@@H]2C)cc1 | 1.8 | -0.0432 | -0.227 | -1.19 | 2.09 | 0.335 (inactive) | -1.15 | 0.424 | -0.987 (inactive) | -0.593 | -0.855 (inactive) | -1.11 (inactive) | -0.0999 (inactive) | 2.03 (inactive) | 1.48 (inactive) | -0.185 (inactive) | -0.668 | -0.163 | 1.83 (inactive) | 0.618 |
| CO[C@H]1O[C@H](CO)[C@@H](OC(=O)CCc2ccccc2)[C@@H]2OC(=O)[C@H](Cc3ccccc3)C/C=C/C[C@@H](Cc3ccccc3)C(=O)O[C@@H]12 | 0.234 | 0.62 | -0.0096 | 0.212 | 0.443 | 0.886 (inactive) | 0.12 | 0.119 | 1.43 (inactive) | 1.02 | -2.53 (inactive) | 0.832 (inactive) | -15.6 (active) | -0.103 (inactive) | 1.19 (inactive) | 0.754 (inactive) | 0.884 | -0.039 | 1.2 (inactive) | -0.0342 |
| O=C1c2ccccc2C(=O)c2cc([C@H]3Oc4ccccc4S(=O)(=O)N4CCC[C@@H]34)ccc21 | 1.07 | 0.158 | -2.6 | 0.558 | 2.04 | 0.282 (inactive) | 0.103 | -0.752 | 0.623 (inactive) | 1.62 | -2.8 (inactive) | 0.566 (inactive) | 0.342 (inactive) | -1.5 (inactive) | 2.89 (inactive) | 1.21 (inactive) | 0.476 | 0.0374 | -1.15 (inactive) | -1.82 |
